mHTT CaM bind – inhibitors of human mutant huntingtin-calmodulin interaction; AID 1671202; inhibition, % at 15 µM; P42858; hit rate 3.6% among 190,000; AlphaScreen His-mHTT/GST-CaM binding, luminescence;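 note: 0% = both proteins with DMSO and 100% = one protein alone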
Pf apPOL inh – Pf-apPOL DNA polymerase inhibition; Recombinant Pf-apPOL, molecular beacon fluorescence, 1.5 h; inhibition, % at 10 µM; hit rate 0.25% among 210,000; AID 1794808
Numbers without * were called inactive. This is one part of a sample in which hits are shown more often than they occur. Cut-off read from the data, not from the text of the source: active = inhibition above about 50%; inactive = the rest.

Results for COc1ccc(C=C2Oc3c(ccc(O)c3CN3CCCCC3)C2=O)cc1 ?
mHTT CaM bind: -1.3; Pf apPOL inh: -11.7

How did O=[N+]([O-])c1cc(C=Nc2c(-c3ccco3)nc3ccccn23)ccc1Cl do in these assays?
mHTT CaM bind: 33.0; Pf apPOL inh: 0.4

How did Cn1c(=O)c(C(=O)NC2CCCC2)c(O)c2ccccc21 do in these assays?
mHTT CaM bind: 17.4; Pf apPOL inh: -1.5

Results for CC(C)c1ccc(-n2ccnc(NC(=O)c3ccccn3)c2=O)cc1 ?
mHTT CaM bind: 91.1*; Pf apPOL inh: -21.9

How did CCOc1ccc(C(=O)Nc2ccc(N(CC)CC)cc2)cc1[N+](=O)[O-] do in these assays?
mHTT CaM bind: 9.9; Pf apPOL inh: 0.8

Results for CNC(=O)N1CCCC(c2cccc(C(=O)N3CCN(c4ccccc4Cl)CC3)c2)C1 (stereo unspecified) ?
mHTT CaM bind: 3.2; Pf apPOL inh: -1.1

Results for COc1cc(/C=C2\CC/C(=C\c3ccc(O)c(OC)c3)C2=O)ccc1O ?
mHTT CaM bind: 61.0*; Pf apPOL inh: -2.6

How did COc1ccc(OC)c(CNC(=O)c2ccc3[nH]c4c(c3c2)CN(C(C)=O)CC4)c1 do in these assays?
mHTT CaM bind: 43.7; Pf apPOL inh: 7.7

What do the screens show for `O=C(c1ccc(F)cc1)N1CCCCCC1`?
mHTT CaM bind: -7.4; Pf apPOL inh: 9.4

What do the screens show for `CCOC(=O)c1ccc(NC(=O)N2CCC(n3c(C4CCCC4)nc4cccnc43)C2)cc1` (stereo unspecified)?
mHTT CaM bind: 2.6; Pf apPOL inh: -7.2

Results for COCC(=O)NC(c1ccccc1)c1cc(Cl)c2cccnc2c1O (stereo unspecified) ?
mHTT CaM bind: 100.0*; Pf apPOL inh: -9.5

How did Cc1ccc(C2CC(c3ccc(C)c(C)c3)=NN2C(=O)CN(C)C(=O)C2CC2)cc1 (stereo unspecified) do in these assays?
mHTT CaM bind: 6.4; Pf apPOL inh: 2.2

What do the screens show for `COc1ccc(OC)c(NC(=O)N2CCC3(CC2)Nc2ccccc2-n2cccc23)c1`?
mHTT CaM bind: 54.1*; Pf apPOL inh: 8.7

Results for O=C(NCc1cccs1)C(c1ccccc1)n1cccc1 (stereo unspecified) ?
mHTT CaM bind: 18.7; Pf apPOL inh: 19.1

How did O=C1c2cccnc2C(=O)N1c1ccc(-c2ccc([N+](=O)[O-])cc2)cc1 do in these assays?
mHTT CaM bind: 1.0; Pf apPOL inh: -6.5

How did Nc1c(C(=O)C23CC4CC(CC(C4)C2)C3)sc2sc3c(O)cc(=O)[nH]c3c12 do in these assays?
mHTT CaM bind: 51.7*

Results for NNc1nnc2c(n1)[nH]c1ccccc12 ?
mHTT CaM bind: 100.0*; Pf apPOL inh: -6.8

How did C=CCOc1cc(=O)oc2ccccc12 do in these assays?
mHTT CaM bind: -3.1

How did O=C(Nc1cccc([N+](=O)[O-])c1)C(=O)N1CCC(Cc2ccccc2)CC1 do in these assays?
mHTT CaM bind: 14.1; Pf apPOL inh: -4.7

Results for Cc1cc2c(c(=O)o1)C(c1cccs1)C(C#N)=C(N)O2 (stereo unspecified) ?
mHTT CaM bind: -3.0

Results for Cc1ccc(C(c2ccc(C)o2)c2cc(Br)cc([N+](=O)[O-])c2O)o1 ?
mHTT CaM bind: 42.0; Pf apPOL inh: 3.9

How did Cc1ccc(NC(=O)C2CC(=O)N(c3ccc4c(c3)CCN4C(=O)C3CC3)C2)c(C)c1 (stereo unspecified) do in these assays?
mHTT CaM bind: -7.1; Pf apPOL inh: -4.5

What do the screens show for `CC1(C(=O)NC2CCCCCC2)Cc2ccccc2C(=O)N1Cc1cccs1` (stereo unspecified)?
mHTT CaM bind: -9.1; Pf apPOL inh: -1.8

Results for CSc1ccc(C=Nc2c(-c3ccco3)nc3ccccn23)cc1 ?
mHTT CaM bind: 80.0*; Pf apPOL inh: -8.8

What do the screens show for `O=[N+]([O-])c1ccc(C=Nc2ccc3c(c2)Cc2cc([N+](=O)[O-])ccc2-3)cc1`?
mHTT CaM bind: 25.0; Pf apPOL inh: -1.5

How did O=C(Nc1ccc(F)c(Cl)c1)N1CC2CCCN2c2ccccc21 (stereo unspecified) do in these assays?
mHTT CaM bind: 4.3; Pf apPOL inh: -2.8

Results for CN(C)S(=O)(=O)c1ccc(C(=O)Nc2ccc(N=Nc3ccccc3)cc2)cc1 ?
mHTT CaM bind: 9.0; Pf apPOL inh: -1.3

What do the screens show for `CC(=O)Nc1nc2ccccc2n1CCN(C)C`?
mHTT CaM bind: -0.6; Pf apPOL inh: -0.1

Results for COc1cc(C)c(C)cc1S(=O)(=O)NCCCc1ccc(N(C)C)cc1 ?
mHTT CaM bind: 56.8*; Pf apPOL inh: -7.6

Results for O=C(COc1ccc(Cl)cc1)N1CCN(c2nc(CN3CCCCC3)cs2)CC1 ?
mHTT CaM bind: 50.1*; Pf apPOL inh: -3.3

What do the screens show for `Cc1cccc(CNc2ccc3cn[nH]c3c2)c1`?
mHTT CaM bind: 60.4*; Pf apPOL inh: -4.4

Results for Cc1oc2ccn(Cc3ccc(F)cc3)c(=O)c2c1C(=O)NC(C)C ?
mHTT CaM bind: 80.4*; Pf apPOL inh: -5.4

Results for Cc1ccc(C)c(S(=O)(=O)N2CCCC(C)(C(=O)NCc3ccc(F)cc3)C2)c1 (stereo unspecified) ?
mHTT CaM bind: 60.6*; Pf apPOL inh: -1.5

How did CN(CC(=O)N1N=C(c2cccs2)CC1c1ccccc1Cl)C(=O)C1CCC1 (stereo unspecified) do in these assays?
mHTT CaM bind: 25.5; Pf apPOL inh: 3.3

What do the screens show for `CN(c1ccc([N+](=O)[O-])cc1S(=O)(=O)N1CCOCC1)C1CCCCC1`?
mHTT CaM bind: 5.4; Pf apPOL inh: -1.4

What do the screens show for `COc1ccc(CCC(C)NCc2ccccc2OC)cc1` (stereo unspecified)?
mHTT CaM bind: -10.5; Pf apPOL inh: -1.9

What do the screens show for `O=C1c2ccccc2-c2onc3ccc(Cl)c1c23`?
mHTT CaM bind: 30.5; Pf apPOL inh: -3.5

What do the screens show for `FC(F)(F)c1cc(-c2ccccc2)nc(NCc2cccs2)n1`?
mHTT CaM bind: -272.0; Pf apPOL inh: 5.8

Results for COC(=O)c1ccc(C=C2Oc3cc(OCC(=O)OCc4ccccc4)ccc3C2=O)cc1 ?
mHTT CaM bind: 4.9; Pf apPOL inh: -3.6

What do the screens show for `O=C(NCc1ccc(F)cc1)c1cc2cc([N+](=O)[O-])ccc2oc1=O`?
mHTT CaM bind: -1.0; Pf apPOL inh: 1.9

Results for CC(C)c1nc(CN2CCN(c3ccccc3Cl)CC2)cc(=O)[nH]1 ?
mHTT CaM bind: -2.4; Pf apPOL inh: -1.2

What do the screens show for `CC1CCc2onc(C(=O)N(C)Cc3ccccc3)c2C1` (stereo unspecified)?
mHTT CaM bind: -15.6; Pf apPOL inh: 4.1

How did COc1ccc(C(=O)NC2CS(=O)(=O)CC2Cl)cc1 (stereo unspecified) do in these assays?
mHTT CaM bind: -3.0; Pf apPOL inh: -2.5

Results for CC(=O)Nc1cc(C(=O)NCCN2CCCCC2)c2ccc(C)nc2c1 ?
mHTT CaM bind: 6.3; Pf apPOL inh: 24.5

Results for COc1ccc(-c2c(C#N)c(N)n3c(nc4ccccc43)c2C#N)cc1 ?
mHTT CaM bind: 94.0*; Pf apPOL inh: -1.4
